The whole screen tested about 1,400 compounds, of which about 25 (2%) were called active. Not shown: some 19% with an inconclusive outcome. Calls come from the whole dose curve; as a rule, active = well fitted inhibition curve with a large enough effect; inconclusive = small, poorly fitted or top-dose-only effect; inactive = flat fitted curve, though single readings scatter. The list is a sample of the results.

A short description of the assay: Nrf2 qHTS screen for inhibitors: A549 ARE-Fluc Cytotoxicity Counterscreen for Hit Validation. The settings on record: A549 ARE-Fluc cells; series mostly up to 46.1 µM. The text has this: Nrf2 is a transcription factor that maintains cellular redox homoestasis and protects cells from xenobiotics. Nrf2 binds to the antioxidant response element (ARE) to induce gene expression of a broad spectrum of genes that encode for antioxidants. […] Finding a small molecule that act as an inhibitor of Nrf2 function would represent a novel therapeutic target that could lead to improvement in survival of patients undergoing chemo- and/or radio- therapy.
In collaboration with the Biswal laboratory, a cell based, luminescence assay (BugLite) was developed to detect the Nrf2 activity using the A549 ARE_Fluc cells (AID 504648). This assay was coupled with a fluorescence based (CellTiter Fluor) cytotoxicity assay to identify and exclude toxic compounds. This coupled assay was used to evaluate selected compounds for hit validation. The data herein is the result of the CellTiter Fluor assay where decrease in fluorescence signal = cytotoxicity. Inactivity is the desired outcome for this assay.
NIH Chemical Genomics Center [NCGC]
NIH Molecular Libraries Probe Centers Network [MLPCN]
Assay Submitter (PI): Shyam Biswal, Johns Hopkins University
[1] Shibata T., et al., Genetic alteration of Keap1 confers constitutive Nrf2 activation and resistance to chemotherapy in gallbladder cancer. Gastroenterology, 2008.
[2] Sjoblom T., et al., The consensus coding sequences of human breast and colorectal cancers. Science, 2006.
Five uL of cell suspension was dispensed into 1536-well white TC-treated plate using the Kalypsys dispenser to achieve a density of 5000 cells/well in all columns except column 1. The plates were incubated at 37deg C at 5% CO2 for 2 hours before 23 nL of compounds were added with the Kalypsys pin tool equipped with a 1,536-pin array. The control compounds Budesonide and Staurosporine were added at a concentration of 2mM. Budesonide was also added as a 1:10 titration, starting at 200uM, to achieve the dose-response control signal. The plates were incubated for 18-24 hour at 37deg C, 5% CO2 followed by a 5ul addition of 5% FBS OPTI-MEM growing media in column 1 as negative control. One microliter of 5x CellTiter Fluor (Promega) was added to each well and the assay plates were incubated at 37deg C, 5% CO2 for 30 minutes. The fluorescence signal was read using the PerkinElmer ViewLux plate reader (Ex = 405 nm /Em = 525 nm) for a 3 second exposure. After the signal was taken, 3 uL of 3x BugLite was dispensed into all wells. The plates were then incubated at room temperature for 15 minutes. A second ViewLux read (40 sec exposure) was performed to detect the luminescence signal. Cytotoxicity was assessed through the first fluorescent read while biochemical activity against Nrf2 was measured in the luminescent read. The data was normalized to the positive and negative controls.
A general note: Quantitative high-throughput screening tests each substance at several concentrations.
On to `CCC(C)N1C(=O)S/C(=C/c2ccc(Sc3nc4ccccc4[nH]3)o2)C1=O` (stereo unspecified), for which the call was inactive. For the compound `CC(C)(C)c1ccc(Oc2ccc(N)cc2)cc1`, the outcome was inactive. Consider `CCOc1ccc(S(=O)(=O)N2CCCCC2)cc1NC(=O)CN1CCCC1c1cccs1` (stereo unspecified), for which the compound was called inactive. On to `O/N=C(\C[n+]1ccccc1)c1ccc(Br)cc1`, for which the compound was classed as inactive.

For the compound `COc1ccc(C(=O)C[n+]2ccc(N)c(C)c2C)cc1`, the call was inactive. Regarding `Cc1csc[n+]1CCC1CCCCC1`, the compound was classed as inactive. On to `CCCCNc1nc2c(c(=O)n(C)c(=O)n2C)n1Cc1cccc(OC)c1`, for which the result was inactive. Regarding `COc1cccc(-c2nc(CS(=O)(=O)CC(=O)N3CCN(c4cc(C)ccc4C)CC3)c(C)o2)c1`, the call was inactive. `CC(C)Cn1c(N)c(C(=O)COC(=O)CN2C(=O)C3CC=CCC3C2=O)c(=O)n(C)c1=O` (stereo unspecified): the compound was classed as inactive.

For `O=C1C=C(c2ccnc3cc(Cl)ccc23)C[C@@H](c2ccc3c(c2)OCO3)C1`, the outcome was inactive.

With `CN(Cc1cccnc1)C(=O)c1cc(COc2ccc3ncccc3c2)on1`, the compound was called inactive.

Turning to `Cc1ccc(NS(=O)(=O)c2cccs2)cc1S(=O)(=O)N1CCCCCC1`, the compound was classed as inactive. For `CC(=O)OC(C)C[N+](C)(C)C` (stereo unspecified), the call was inactive. Consider `Cn1nccc1C(=O)NC1CCCc2c1cnn2-c1ccc(F)cc1F` (stereo unspecified), for which the call was inactive. Take `COCCn1c(SCC(=O)Nc2ccccc2F)nc2c(c1=O)SCC2`: the result was inactive. Take `CC(=O)N1c2ccc(S(=O)(=O)N3CCCC(C(=O)Nc4cccc(Cl)c4)C3)cc2CC1C` (stereo unspecified): the result was inactive. On to `CC1CCCN(S(=O)(=O)c2ccc(C(=O)Nc3nnc(-c4ccncc4)o3)cc2)C1` (stereo unspecified), for which the result was inactive. Regarding `CC(=O)N1CCCc2cc(S(=O)(=O)N3CCCC(C(=O)N4CCN(c5cccc(Cl)c5)CC4)C3)ccc21` (stereo unspecified), the result was inactive.

On to `O=C(CN1C(=O)c2ccccc2S1(=O)=O)N1CCc2ccccc21`, for which the result was inactive. For `CC1(C)O[C@@H]2CC3C4C[C@H](F)C5=CC(=O)C=CC5(C)C4C(O)CC3(C)[C@]2(C(=O)CO)O1` (stereo partly specified), the result was inactive. For `Cc1ccc(NC(=O)C2CC(=O)N(c3ccc4c(c3)OCCO4)C2)cc1S(=O)(=O)N1CCCCCC1` (stereo unspecified), the result was inactive. The value for `C=CCC1(CC=C)CCCN1C(=O)c1cc(COc2ccc(-n3cncn3)cc2)on1` was “inactive”; that for `COc1ccc(CC(=O)Nc2nc(-c3ccc(F)c(F)c3)cs2)cc1OC` was “inactive”; that for `CC(C)(C)n1ncc2c(=O)n(Cc3ccc(C(=O)c4ccccc4)cc3)cnc21` was “inactive”. With `Brc1c(CSc2nncc3ccccc23)nc2ccccn12`, the call was inactive. The value for `CCC(C)(C)c1ccc(Oc2ccc(NC(=O)COC(=O)C3=COCCO3)cc2)cc1` was “inactive”; that for `OCCCNc1nccc(-c2cc(Nc3cccc(Cl)c3)ncn2)n1` was “inactive”; that for `CC(=O)N1c2ccc(S(=O)(=O)N3CCCC(C(=O)NCc4ccc(Cl)cc4)C3)cc2CC1C` (stereo unspecified) was “inactive”. In the case of `Cc1cc(C)c(-c2csc(NC(=O)CCCc3nc4ccccc4c(=O)[nH]3)n2)c(C)c1`, the outcome was inactive. In the case of `COc1ccc(CCNC(=O)c2ccc(CS(=O)(=O)c3ccc(Br)cc3)o2)cc1OC`, the call was inactive. The value for `Cc1cccc(N2CCN(C(=O)CCS(=O)(=O)c3ccc4c(c3)NC(=O)C(C)S4)CC2)c1C` (stereo unspecified) was “inactive”; that for `O=C(OCCOc1ccccc1Cl)c1cc(S(=O)(=O)N2CCCCC2)ccc1N1CCOCC1` was “inactive”.

Regarding `Cc1nc(N2CCOCC2)c2c(C)c(C(=O)Nc3ccc(C(F)(F)F)cc3)sc2n1`, the result was inactive. As to `Cc1ccc(S(=O)(=O)N2C[C@@H]3CCCC[C@@H]3[C@@H](C)[C@H]2c2cn(Cc3ccccc3)c3ccc(F)cc23)cc1`, the outcome was inactive. For the compound `Cc1ccc(S(=O)(=O)N2CCN(c3ncnc4ccccc34)CC2)cc1`, the compound was classed as inactive.

Consider `COc1ccc(OC)c(Cc2cnc3nc(N)nc(N)c3c2C)c1`, for which the compound was called inactive. Turning to `O=C(Nc1ccncc1)c1c(F)cccc1F`, the result was inactive. As for `O=C(Nc1ccc(Br)cn1)C1CCN(S(=O)(=O)c2cccs2)CC1`, the call was inactive. For `O=C(CCC(=O)N1CCN(S(=O)(=O)c2ccc(Cl)cc2)CC1)NCc1cccc(C(F)(F)F)c1`, the compound was called inactive. `Cc1cc(C(=O)NC2CCCc3c2cnn3-c2cccc(C)c2C)c(C)o1` (stereo unspecified): the outcome was inactive.

`CCOC(=O)c1cnc(-n2nc(C)cc2C)nc1NNc1cc(C)nc(-c2ccccc2)n1`: the compound was classed as inactive. In the case of `COc1ccc(N2CCN(C(=O)CSCc3nc(-c4ccccc4Cl)oc3C)CC2)cc1`, the result was inactive. On to `CCCOc1ccc(Cc2c(Cl)nc(SC)nc2NC)cc1`, for which the call was inactive.

Turning to `O=c1[nH]c(SCc2cccc(F)c2)nc2ccccc12`, the compound was classed as inactive. `O=C(CSc1nnc2c(n1)[nH]c1ccccc12)NC1CCCCC1`: the call was inactive. As for `CCCN(c1ccc(C(C)C)cc1)S(=O)(=O)c1c(C)[nH]c(=O)[nH]c1=O`, the call was inactive. The entry for `CC1CCN(S(=O)(=O)c2ccc(NC(=O)C3CC(=O)N(c4ccccc4)C3)cc2)CC1` (stereo unspecified) is “inactive”; for `CCCOc1ccc(C(=O)Nc2ccc3oc(-c4cccc(Cl)c4Cl)nc3c2)cc1` it is “inactive”; for `c1ccc(C(=NNc2nc3ccccc3s2)c2ccccn2)cc1` it is “inactive”. Regarding `CCNS(=O)(=O)c1ccc(CCC(=O)N2CCN(c3cc(Cl)ccc3C)CC2)cc1`, the outcome was inactive. As for `Cc1c(Cl)cccc1NC(=O)Cn1cc(C(=O)c2cccs2)c2ccccc21`, the outcome was inactive.

For the origin of these results see PubChem BioAssay AID720523 (National Center for Advancing Translational Sciences (NCATS), 2013).
